Laboratory results reported in the supplement of paper PMC8728848.
The sample as a whole holds a higher share of the strongest signals than the screen did.

Legend:
Experiment in all cases: glycan array binding signal (z-score within array); higher = stronger binding
Settings in all cases: glycan notation: IUPAC condensed, linker removed
Fuc(a1-2)Gal(b1-4)Glc6S = target: Fuc(a1-2)Gal(b1-4)Glc6S
Procedure, shortened: (§1)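 Arrays were curated from the Consortium for Functional Glycomics database, 3228 in total, and kept only where the protein sequence was available. Binding is expressed as a within-array Z-score. This score was averaged across arrays of the same protein sequence at different concentrations or buffers and across linkers, and negative values can be read as non-binding.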

[1] = target: Fuc(a1-2)Gal3S(b1-4)GlcNAc
Procedure, shortened: as §1

[2] = target: Fuc(a1-2)Gal6S(b1-4)Glc6S
Procedure, shortened: as §1

[3] = target: Fuc(a1-2)[Gal(a1-3)]Gal(b1-4)GlcNAc(b1-3)[Fuc(a1-2)[Gal(a1-3)]Gal(b1-4)GlcNAc(b1-6)]GalNAc
Procedure, shortened: as §1

[4] = target: Fuc(a1-3)[Gal(b1-4)]GlcNAc(b1-3)Gal(b1-4)[Fuc(a1-3)]GlcNAc(b1-3)Gal(b1-4)[Fuc(a1-3)]GlcNAc
Procedure, shortened: as §1

[5] = target: Fuc(a1-3)[Gal3S(b1-4)]GlcNAc6S
Procedure, shortened: as §1

Fuc(a1-4)GlcNAc = target: Fuc(a1-4)GlcNAc
Procedure, shortened: as §1

Gal(a1-3)Gal(b1-3)GlcNAc = target: Gal(a1-3)Gal(b1-3)GlcNAc
Procedure, shortened: as §1

[6] = target: Gal(a1-3)Gal(b1-3)[Fuc(a1-4)]GlcNAc(b1-2)Man(a1-3)[Gal(a1-3)Gal(b1-3)[Fuc(a1-4)]GlcNAc(b1-2)Man(a1-6)]Man(b1-4)GlcNAc(b1-4)GlcNAc
Procedure, shortened: as §1

[7] = target: Gal(a1-3)Gal(b1-4)[Fuc(a1-3)]GlcNAc(b1-2)Man(a1-3)[Gal(a1-3)Gal(b1-4)[Fuc(a1-3)]GlcNAc(b1-2)Man(a1-6)]Man(b1-4)GlcNAc(b1-4)GlcNAc
Procedure, shortened: as §1

[8] = target: Gal(a1-3)[Gal(a1-4)]Gal(b1-4)GlcNAc
Procedure, shortened: as §1

[9] = target: Gal(b1-3)GalNAc(b1-3)Gal(a1-4)Gal(b1-4)Glc
Procedure, shortened: as §1

[10] = target: Gal(b1-3)GlcNAc(b1-3)Gal(b1-3)GlcNAc
Procedure, shortened: as §1

[11] = target: Gal(b1-3)GlcNAc(b1-3)Gal(b1-4)GlcNAc(b1-2)Man(a1-3)[Gal(b1-3)GlcNAc(b1-3)Gal(b1-4)GlcNAc(b1-2)Man(a1-6)]Man(b1-4)GlcNAc(b1-4)GlcNAc
Procedure, shortened: as §1

[12] = target: Gal(b1-3)GlcNAc(b1-3)Gal(b1-4)GlcNAc(b1-6)[Gal(b1-3)GlcNAc(b1-3)]Gal(b1-4)Glc
Procedure, shortened: as §1

[13] = target: Gal(b1-3)GlcNAc(b1-6)[Gal(b1-3)]GalNAc
Procedure, shortened: as §1

[14] = target: Gal(b1-3)[Fuc(a1-4)]GlcNAc(b1-2)Man(a1-3)[Gal(b1-3)[Fuc(a1-4)]GlcNAc(b1-2)Man(a1-6)]Man(b1-4)GlcNAc(b1-4)[Fuc(a1-6)]GlcNAc
Procedure, shortened: as §1

[15] = target: Gal(b1-4)GlcNAc(b1-2)Man(a1-6)[Man(a1-3)]Man(b1-4)GlcNAc(b1-4)GlcNAc
Procedure, shortened: as §1

[16] = target: Gal(b1-4)GlcNAc(b1-3)Gal(b1-4)GlcNAc(b1-2)Man(a1-3)[Gal(b1-4)GlcNAc(b1-3)Gal(b1-4)GlcNAc(b1-2)Man(a1-6)]Man(b1-4)GlcNAc(b1-4)GlcNAc
Procedure, shortened: as §1

[17] = target: Gal(b1-4)GlcNAc(b1-3)Gal(b1-4)GlcNAc(b1-2)[Gal(b1-4)GlcNAc(b1-3)Gal(b1-4)GlcNAc(b1-6)]Man(a1-6)[Gal(b1-4)GlcNAc(b1-3)Gal(b1-4)GlcNAc(b1-2)Man(a1-3)]Man(b1-4)GlcNAc(b1-4)[Fuc(a1-6)]GlcNAc
Procedure, shortened: as §1

[18] = target: Gal(b1-4)GlcNAc(b1-3)Gal(b1-4)[Fuc(a1-3)]GlcNAc(b1-3)Gal(b1-4)[Fuc(a1-3)]GlcNAc
Procedure, shortened: as §1

[19] = target: Gal(b1-4)GlcNAc(b1-3)[GlcNAc(b1-6)]Gal(b1-4)GlcNAc
Procedure, shortened: as §1

[20] = target: Gal(b1-4)GlcNAc(b1-6)Gal(b1-4)GlcNAc
Procedure, shortened: as §1

[21] = target: Gal(b1-4)GlcNAc(b1-6)[Gal(b1-3)]GalNAc
Procedure, shortened: as §1

Gal3S(b1-3)GlcNAc = target: Gal3S(b1-3)GlcNAc
Procedure, shortened: as §1

[22] = target: Gal3S(b1-4)[Fuc(a1-3)]Glc6S
Procedure, shortened: as §1

GalNAc(a1-3)Gal = target: GalNAc(a1-3)Gal
Procedure, shortened: as §1

GalNAc(b1-3)GlcNAc = target: GalNAc(b1-3)GlcNAc
Procedure, shortened: as §1

GalNAc(b1-4)GlcNAc = target: GalNAc(b1-4)GlcNAc
Procedure, shortened: as §1

GalNAc6S(b1-4)GlcNAc = target: GalNAc6S(b1-4)GlcNAc
Procedure, shortened: as §1

[23] = target: GlcNAc(a1-3)Gal(b1-4)GlcNAc
Procedure, shortened: as §1

[24] = target: GlcNAc(a1-4)Gal(b1-4)GlcNAc(b1-3)Gal(b1-4)[Fuc(a1-3)]GlcNAc(b1-3)Gal(b1-4)[Fuc(a1-3)]GlcNAc
Procedure, shortened: as §1

[25] = target: GlcNAc(b1-2)Man(a1-3)[GlcNAc(b1-4)][GlcNAc(b1-2)Man(a1-6)]Man(b1-4)GlcNAc(b1-4)[Fuc(a1-6)]GlcNAc
Procedure, shortened: as §1

[26] = target: GlcNAc(b1-2)[GlcNAc(b1-4)]Man(a1-3)[GlcNAc(b1-4)][GlcNAc(b1-2)Man(a1-6)]Man(b1-4)GlcNAc(b1-4)GlcNAc
Procedure, shortened: as §1

[27] = target: Man(a1-2)Man(a1-2)Man(a1-6)[Man(a1-3)]Man
Procedure, shortened: as §1

Man(a1-3)[Man(a1-6)]Man = target: Man(a1-3)[Man(a1-6)]Man
Procedure, shortened: as §1

[28] = target: Man(a1-3)[Man(a1-6)]Man(a1-6)[Man(a1-3)]Man(b1-4)GlcNAc(b1-4)GlcNAc
Procedure, shortened: as §1

Neu5Ac(a2-3)Gal = target: Neu5Ac(a2-3)Gal
Procedure, shortened: as §1

[29] = target: Neu5Ac(a2-3)Gal(b1-3)GalNAc
Procedure, shortened: as §1

[30] = target: Neu5Ac(a2-3)Gal(b1-3)GalNAc(b1-4)[Neu5Ac(a2-3)]Gal(b1-4)Glc
Procedure, shortened: as §1

[31] = target: Neu5Ac(a2-3)Gal(b1-3)GlcNAc(b1-3)GalNAc
Procedure, shortened: as §1

[32] = target: Neu5Ac(a2-3)Gal(b1-3)GlcNAc(b1-6)GalNAc
Procedure, shortened: as §1

Neu5Ac(a2-3)Gal(b1-4)Glc = target: Neu5Ac(a2-3)Gal(b1-4)Glc
Procedure, shortened: as §1

[33] = target: Neu5Ac(a2-3)Gal(b1-4)GlcNAc(b1-6)[Gal(b1-3)]GalNAc
Procedure, shortened: as §1

[34] = target: Neu5Ac(a2-3)Gal(b1-4)GlcNAc(b1-6)[Neu5Ac(a2-3)Gal(b1-3)]GalNAc
Procedure, shortened: as §1

[35] = target: Neu5Ac(a2-3)Gal(b1-4)[Fuc(a1-3)]GlcNAc(b1-3)GalNAc
Procedure, shortened: as §1

[36] = target: Neu5Ac(a2-6)GalNAc(b1-4)GlcNAc
Procedure, shortened: as §1

[37] = target: Neu5Ac(a2-8)Neu5Ac(a2-3)Gal(b1-4)GlcNAc
Procedure, shortened: as §1

[38] = target: Neu5Ac(b2-6)Gal(b1-4)GlcNAc
Procedure, shortened: as §1

Neu5Ac(b2-6)GalNAc = target: Neu5Ac(b2-6)GalNAc
Procedure, shortened: as §1

B1: Thrombomodulin (Mus musculus) (protein)
chain: ALAKLQPTGSQCVEHECFALFQGPATFLDASQACQRLQGHLMTVRSSVAADVISLLLSQSSMDLGPWIGLQLPQGCDDPVHLGPLRGFQWVTGDNHTSYSRWARPNDQTAPLCGPLCVTVSTATEAAPGEPAWEEKPCETETQGFLCEFYFTASC
glycan array binding signal (z-score) (Fuc(a1-2)Gal(b1-4)Glc6S): 0.107
glycan array binding signal (z-score) [1]: -0.236
glycan array binding signal (z-score) [2]: -0.056
glycan array binding signal (z-score) [3]: 5.4
glycan array binding signal (z-score) [4]: -0.183
glycan array binding signal (z-score) [5]: -0.172
glycan array binding signal (z-score) (Fuc(a1-4)GlcNAc): 3.52
glycan array binding signal (z-score) (Gal(a1-3)Gal(b1-3)GlcNAc): 4.59
glycan array binding signal (z-score) [6]: 0.179
glycan array binding signal (z-score) [7]: 0.955
glycan array binding signal (z-score) [8]: 0.213
glycan array binding signal (z-score) [9]: -0.277
glycan array binding signal (z-score) [10]: 0.083
glycan array binding signal (z-score) [11]: -0.022
glycan array binding signal (z-score) [12]: 0.148
glycan array binding signal (z-score) [13]: -0.267
glycan array binding signal (z-score) [14]: 0.595
glycan array binding signal (z-score) [15]: 0.088
glycan array binding signal (z-score) [16]: 1.25
glycan array binding signal (z-score) [17]: 0.053
glycan array binding signal (z-score) [18]: 0.126
glycan array binding signal (z-score) [19]: -0.029
glycan array binding signal (z-score) [20]: -0.219
glycan array binding signal (z-score) [21]: -0.326
glycan array binding signal (z-score) (Gal3S(b1-3)GlcNAc): -0.007
glycan array binding signal (z-score) [22]: 0.12
glycan array binding signal (z-score) (GalNAc(a1-3)Gal): 0.15
glycan array binding signal (z-score) (GalNAc(b1-3)GlcNAc): -0.37
glycan array binding signal (z-score) (GalNAc(b1-4)GlcNAc): 0.33
glycan array binding signal (z-score) (GalNAc6S(b1-4)GlcNAc): -0.071
glycan array binding signal (z-score) [23]: -0.129
glycan array binding signal (z-score) [24]: 0.047
glycan array binding signal (z-score) [25]: -0.052
glycan array binding signal (z-score) [26]: 1.03
glycan array binding signal (z-score) [27]: -0.278
glycan array binding signal (z-score) (Man(a1-3)[Man(a1-6)]Man): 0.154
glycan array binding signal (z-score) [28]: -0.262
glycan array binding signal (z-score) (Neu5Ac(a2-3)Gal): -0.273
glycan array binding signal (z-score) [29]: 1.07
glycan array binding signal (z-score) [30]: -0.4
glycan array binding signal (z-score) [31]: -0.354
glycan array binding signal (z-score) [32]: 0.614
glycan array binding signal (z-score) (Neu5Ac(a2-3)Gal(b1-4)Glc): 2.91
glycan array binding signal (z-score) [33]: -0.321
glycan array binding signal (z-score) [34]: -0.43
glycan array binding signal (z-score) [35]: 0.695
glycan array binding signal (z-score) [36]: -0.193
glycan array binding signal (z-score) [37]: -0.54
glycan array binding signal (z-score) [38]: -0.139
glycan array binding signal (z-score) (Neu5Ac(b2-6)GalNAc): -0.216
